Records with an inconclusive call do not appear. Entries that show only a call come without a potency. Activity calls are given as the source filed them. The call rests on the fitted dose curve; in most records, active means well fitted inhibition curve with a large enough effect; inconclusive means small, poorly fitted or top-dose-only effect; inactive means flat fitted curve, though single readings scatter.
Assay: P-glycoprotein substrates identified in KB-8-5-11 adenocarcinoma cell line, qHTS therapeutic library screen (AID 1346987); further: nearly all actives have a fitted effect of over 65% in size
Conditions: KB-8-5-11 (P-gp overexpressing) viability, CellTiter-Glo, 72 h; series mostly up to 44.5 µM
In short: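 KB-8-5-11: colchicine-selected sub-line of KB-3-1 over-expressing P-gp; assay medium lacked colchicine. 72 h drug exposure at 37 degree C, CellTiter-Glo.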
Potency means the concentration at half of the fitted maximal effect.

Question: With `COc1ccc(/C=C/C(=O)O[C@@H]2[C@@H](O)[C@H](C)O[C@@H](OC3C4C=COC(O[C@@H]5O[C@H](CO)[C@@H](O)[C@H](O)[C@H]5O)C4C4(CO)OC34)[C@@H]2O)cc1OC` (stereo partly specified) as the compound, how does the Potency read?
Answer: The Potency was “inactive”.

Question: For `C/C=C(\C)C(=O)OC[C@H]1O[C@H](O[C@H]2O[C@H](CO)[C@@H](OC(=O)/C(C)=C/C)[C@H](O)[C@H]2O[C@@H]2O[C@H](CO)[C@@H](O)[C@H](O)[C@H]2O)[C@H](O[C@@H]2O[C@H](CO)[C@@H](O)[C@H](O)[C@H]2O)[C@@H](O)[C@@H]1O`, which outcome is on record?
Answer: The outcome was “inactive [at 9.29 µM]”.

Question: For `CC1CCC2(C)C(CC(O)C(O)C23CO3)C1(C)CCC1=CC(O)OC1=O` (stereo unspecified), which Potency is on record?
Answer: The Potency was “inactive”.

Question: For `Cc1c(C)c2c(c(C)c1O)CC[C@@](C)(CCC[C@H](C)CCC[C@H](C)CCCC(C)C)O2`, which Potency is on record?
Answer: Its Potency is “inactive”.

Question: For `COC1=Cc2c(nc3n(c2=O)C(C)C(=O)NC3(O)C(C)C)OC=C1` (stereo unspecified), which Potency is on record?
Answer: Its Potency is “inactive”.

Question: For `CCCCCCCCCCCC[n+]1ccc2ccccc2c1`, which Potency is on record?
Answer: Its Potency is “inactive”.

Question: With `NCc1ccccc1CC(=O)N[C@@H]1C(=O)N2C(C(=O)O)=C(CSc3nnnn3CC(=O)O)CS[C@H]12` as the compound, how does the Potency read?
Answer: The Potency was “inactive”.

Question: With `CC1CCC2C(C)(C)CC(C)(CO)C2(O)C1C(=O)O` (stereo unspecified) as the compound, how does the Potency read?
Answer: The Potency was “inactive”.

Question: Which Potency does the source give for `Cc1ccc(C(=O)Nc2ccc(Oc3cc4cnn(C)c4cc3-c3cn[nH]c3)c(F)c2)c(=O)n1-c1ccc(F)cc1` here?
Answer: The Potency was 4.61 µM (active).

Question: With `CC1=C(/C=C/C(C)=C/C=C/C(C)=C/C=C/C=C(C)/C=C/C=C(C)/C=C/C2=C(C)CCCC2(C)C)C(C)(C)CCC1` as the compound, how does the Potency read?
Answer: Its Potency is “inactive”.

Question: Which activity change, negative = cytotoxicity does the source give for `CC1(C)CC2C3=CCC4C5(C)CCC(OC6OC(C(=O)O)C(O)C(O)C6OC6OC(CO)C(O)C(O)C6OC6OC(CO)C(O)C(O)C6O)C(C)(CO)C5CCC4(C)C3(C)CCC2(C)C(OC2OCC(O)C(OC3OC(CO)C(O)C(O)C3O)C2O)C1O` (stereo unspecified) here?
Answer: Its activity change, negative = cytotoxicity is 1.76% [at 9.29 µM] (inactive).

From PubChem BioAssay (NCATS)
